In all, about 33,000 sequences were measured (“E-score (-0.5 to 0.5)”: median about -0.056, highest 2% from about 0.38 on). Many of the other results were omitted from the sample, so the highest values are more common in it than they were.
Molecular target: Stb4 (UniProt P50104)
Experiment: PBM E-score (8-mer binding enrichment) (E-score (-0.5 to 0.5)); higher = stronger / more preferred TF binding
Details: protein concentration: 200 nM; construct: GST-DNA-binding domain
Outline: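 The E-score, a modified Wilcoxon-Mann-Whitney statistic, was computed by the Universal PBM Analysis Suite for every ungapped eight-base word pooled with its reverse complement. Scans behind it were normalised with masliner after bound GST-tagged yeast transcription factors were detected with fluorescent anti-GST. The proteins, at about 100-200 nM, had been applied to universal all-10-mer Agilent arrays made double-stranded by primer extension.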

Sequence of UniProt P50104 (P50104 whole entry): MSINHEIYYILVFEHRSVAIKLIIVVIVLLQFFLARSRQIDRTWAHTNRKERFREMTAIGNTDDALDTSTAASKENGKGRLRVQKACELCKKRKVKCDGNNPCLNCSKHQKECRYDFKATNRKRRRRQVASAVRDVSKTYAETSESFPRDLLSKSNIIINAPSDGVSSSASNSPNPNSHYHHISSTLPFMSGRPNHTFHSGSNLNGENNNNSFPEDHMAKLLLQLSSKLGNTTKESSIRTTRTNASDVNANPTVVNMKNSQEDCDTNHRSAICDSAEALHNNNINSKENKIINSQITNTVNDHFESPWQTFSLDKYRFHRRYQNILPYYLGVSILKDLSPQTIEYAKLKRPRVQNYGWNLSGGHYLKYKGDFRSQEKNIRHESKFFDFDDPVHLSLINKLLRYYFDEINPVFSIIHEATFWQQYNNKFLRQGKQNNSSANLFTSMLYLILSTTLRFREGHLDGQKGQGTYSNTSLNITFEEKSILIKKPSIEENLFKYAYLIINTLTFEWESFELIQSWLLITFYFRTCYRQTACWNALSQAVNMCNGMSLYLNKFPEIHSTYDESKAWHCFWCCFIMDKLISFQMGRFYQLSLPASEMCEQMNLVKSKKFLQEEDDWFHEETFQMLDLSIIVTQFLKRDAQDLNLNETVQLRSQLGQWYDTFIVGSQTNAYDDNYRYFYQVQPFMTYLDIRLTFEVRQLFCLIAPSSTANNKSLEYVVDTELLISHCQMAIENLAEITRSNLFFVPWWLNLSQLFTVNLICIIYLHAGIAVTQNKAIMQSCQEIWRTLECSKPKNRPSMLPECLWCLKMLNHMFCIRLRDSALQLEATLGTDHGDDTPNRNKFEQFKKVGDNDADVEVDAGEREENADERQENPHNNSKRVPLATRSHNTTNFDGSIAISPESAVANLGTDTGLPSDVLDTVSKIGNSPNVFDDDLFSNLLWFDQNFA

Sequence	PBM E-score
CCGCGGAA	0.352
AGCCGCGG	0.315
AGGGTAGA	-0.166
GAGGAATC	-0.07
ATGGCGTC	-0.158
TGTAAGAA	0.101
CACGGAGC	0.174
AGGAAAGA	-0.174
AGTTCGGG	0.426
ACGCCAGG	-0.0466
AATCTCGA	-0.0861
ACCGAAAC	0.372
CATCGGTA	0.345
GCGAGTAC	-0.0817
AGGTTCCA	0.0324
ATTGACCC	0.0534
CCGAATTA	0.363
ATTATGGG	-0.0331
ATCCGGTA	0.322
ACCTTCCG	0.4
CGCTTCCC	0.188
CACCTCGG	0.393

Sequence	PBM E-score
ACATCACC	0.0212
ACCGGATG	0.385
TCGGATCA	0.46
AACCCTCA	-0.148
TACTTCTA	-0.254
AGACAGCA	-0.0333
ATCGGCAA	0.366
TCTGCAAA	-0.122
GGATCCTA	0.122
CCGGCACG	0.293
CGTCCGGA	0.3
CACGAATA	-0.22
AGTTTCCC	0.132
CCGAAAAC	0.41
CACTTGGA	-0.087
CCTCGCGC	-0.0639
GTTCTATA	-0.173
AATGTCCC	0.169
GCCCGAAA	0.276
TGATATCA	-0.281
ACCGGTTC	0.216
TACGAGAA	-0.113

Sequence	PBM E-score
GTTCCGCA	0.293
CTGGGAAA	-0.168
CCCGAATC	0.397
GGGTCGAC	0.0843
ATGCGGAG	0.0793
GCGAGTCC	-0.0651
GCATAGCC	-0.0533
AAATCATG	-0.27
GCATCGGA	0.359
CTCTACTC	-0.106
CTGGTGGC	-0.167
AATCGGAT	0.424
CACGAAAG	-0.148
GTTCGGGA	0.453
TCGGTAAA	0.433
AGGAAGTA	0.112
CACAGTGG	-0.0386
GATCCTTA	-0.0996
AGTATCTC	-0.0258
ACTATCCC	-0.044
CAATCGGA	0.374
AATCCGGC	0.241

Sequence	PBM E-score
CCTCTTAA	-0.0505
CAATCCGG	0.244
CGGAAGGA	0.397
AGCCGATA	0.344
ATTCCGAA	0.464
AGGTACCG	0.254
GGCGGAAA	0.277
ATGCGAGG	-0.224
CCGAGAGC	0.388
AGGAACCG	0.263
CGGAGCCG	0.352
AGGTACGA	-0.0929
CATCGCCA	-0.0625
CGGCGGAA	0.408
CGGATCCA	0.36
ATTCCCGA	0.451
CATGGGCG	-0.0118
AACCAAGA	-0.0962
CCGAGACG	0.41
GCATCCGA	0.466
AGCCAGAT	0.0138
AAGCGGCA	0.133
